ERp5 block: inhibitors of human ERp5; Q15084; ERp5 insulin aggregation, absorbance 650 nm, 90 min; inhibition, % at 9.99 µM; actives 0.05% (n = 350,000);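 active means mean replicate inhibition above about 25%, with every replicate also reaching it, limit read from the data, passing the limit was not always enough; inconclusive means only one of those two criteria met; inactive means neither criterion met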
SIRT5 inh: inhibitors of human sirtuin-5 desuccinylase; Purified SirT5, succinyl-peptide AMC, trypsin-coupled fluorescence; inhibition, % at 15 µM; actives 1.1% (n = 330,000); AID 652115; in the data active means inhibition above about 15%; inconclusive means no clear call, values can overlap the other calls
Target sequence (Q9NXA8 whole entry, looked up): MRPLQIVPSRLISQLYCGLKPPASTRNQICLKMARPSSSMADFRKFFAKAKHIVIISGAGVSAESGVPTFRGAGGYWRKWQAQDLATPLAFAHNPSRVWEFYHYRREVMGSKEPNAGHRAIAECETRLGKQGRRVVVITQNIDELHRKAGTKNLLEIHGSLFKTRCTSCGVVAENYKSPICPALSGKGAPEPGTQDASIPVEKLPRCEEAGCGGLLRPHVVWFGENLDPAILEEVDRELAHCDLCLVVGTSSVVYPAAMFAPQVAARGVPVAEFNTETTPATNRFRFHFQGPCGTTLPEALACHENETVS
PDI inh: inhibitors of human protein disulfide isomerase. P07237. inhibition, % at 10 µM. AID 588391. actives 0.052% (n = 350,000). PDI insulin aggregation turbidity, A650, 90 min;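 active means mean inhibition across replicates of 30% or more, whatever share of single replicates reach that level; inconclusive means mean inhibition below 30% while every single replicate reaches 30%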
DENV2 CPE: DENV2-induced cell death inhibition. DENV2-infected cells, cytopathic effect rescue, plate reader. CPE inhibition, % at 9.99 µM. actives 1.7% (n = 350,000); in the data active means CPE inhibition above about 20%, passing the limit was not always enough; inconclusive means no clear call, values can overlap the other calls; tested in BHK-21 cells;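 further: 0% = median of neutral control wells and 100% = median of positive control wells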
Rtt109 HAT inh: blocks Candida albicans Rtt109/Vps75 acetyltransferase activity | Q5AAJ8 | purified Rtt109/Vps75, ThioGlo CoA-SH fluorescence, 4 h | inhibition, % at 34.9 µM | actives 0.16% (n = 330,000) | AID 540336;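 active means inhibition of at least 50% in every replicate; inconclusive means best replicate reaches 50% inhibition but some replicates fall short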
Active calls of the source: *; ? = inconclusive; . = no result shown; ! = not confirmed by another sample. In the library only some 2.3% were active in any assay of this set; here they are far more common.

SMILES | ERp5 block | SIRT5 inh | PDI inh | DENV2 CPE | Rtt109 HAT inh
O=C(C[C@@H]1C=C[C@@H](NS(=O)(=O)c2ccccc2)[C@H](CO)O1)NCc1ccccc1F | -1 | -3 | . | -4 | .
C[C@H]1CN([C@@H](C)CO)C(=O)c2cccc(NC(=O)CCCCCC(=O)Nc3ccccc3N)c2O[C@@H]1CN(C)C | -1 | 2 | . | 23* | .
Cc1ccc(NC(=O)N2CCCC2)cc1Cl | 1 | 0 | -8 | -4 | 0
C[C@@H]1CN([C@@H](C)CO)S(=O)(=O)c2ccc(Br)cc2O[C@H]1CN(C)C(=O)c1cnccn1 | -7 | 3 | . | 1 | .
C[C@H]1CN([C@@H](C)CO)C(=O)c2cc(NC(=O)Nc3cccc4ccccc34)ccc2O[C@@H]1CN(C)C(=O)Nc1ccc2c(c1)OCO2 | -9 | -2 | . | 23* | .
CN1C(=O)c2cc(NC(=O)c3cccc(F)c3)ccc2OC[C@H]2O[C@H](CC(=O)N3CCc4ccccc4C3)CC[C@@H]21 | 0 | -2 | . | 78* | .
CO[C@@H]1CN(C)C(=O)c2ccc(NS(C)(=O)=O)cc2OC[C@@H](C)N(S(C)(=O)=O)C[C@H]1C | 3 | -7 | . | 15 | .
CCCCNC(=O)N1CCN(Cc2ccc(F)cc2)CC1 | 5 | 20* | 2 | -4 | 1
CCN1CCC(N2CCN(c3ccc(F)cc3)CC2)CC1 | 1 | 1 | -7 | 28* | 5
COc1cc(=O)[nH]c(SC(C)C(=O)Nc2nc3c(s2)CCCC3)n1 (stereo not given) | 2 | -3 | -4 | -3 | -12
COc1ccccc1NC(=O)N[C@@H]1C=C[C@@H](CC(=O)N2CCC(Cc3ccccc3)CC2)O[C@H]1CO | 1 | 4 | . | -11 | .
O=C(CCN1CCc2ccccc2CC1)c1ccc2c(c1)OCCO2 | . | . | -2 | . | 177*
COC(=O)c1cc(-c2ccccc2)n[nH]1 | . | . | -1 | . | 0
C[C@@H]1CN([C@H](C)CO)C(=O)c2cc(C#CC3CCCCC3)cnc2O[C@H]1CN(C)S(=O)(=O)c1cccc(F)c1 | 2 | 11 | . | -5 | .
COC(=O)C1=CN(Cc2ccc(OC)c(OC)c2)C=C(C(=O)OC)C1c1ccc(F)cc1 | 1 | 18* | -2 | -2 | -66
COc1ccccc1OCC(=O)Nc1ccc(N2CCOCC2)cc1N1CCOCC1 | 7 | -1 | 3 | 29* | 5
CC(C)CC#Cc1ccc2c(c1)O[C@@H](CN(C)C(=O)c1cccc(F)c1)[C@H](C)CN([C@H](C)CO)S2(=O)=O | -1 | 16* | . | -8 | .
CCN(C)C1CN(Cc2cn(Cc3ccc(F)cc3)nn2)S(=O)(=O)C1 (stereo not given) | 4 | -2 | . | 46* | .
CN1c2ccc(-c3ccccc3)cc2[C@@H]2[C@@H](CCN2C(=O)Cc2ccccn2)[C@@H]1CO | -1 | 0 | . | 22* | .
C[C@@H]1CN([C@H](C)CO)C(=O)c2cc(NC(=O)c3ccncc3)ccc2O[C@@H](C)CCCCO[C@H]1CN(C)C | 3 | -1 | . | 85* | .
CCCNC(=O)[C@@H]1[C@@H](CO)[C@@H]2Cn3c(cccc3=O)[C@H]1N2CCC(F)(F)F | -5 | 6 | . | 9 | .
C[C@@H]1CN([C@H](C)CO)C(=O)c2cc(NC(=O)NC3CCCCC3)ccc2O[C@@H](C)CCCCO[C@@H]1CN(C)C(=O)C1CCCCC1 | 1 | 5 | . | 2 | .
Cc1ccc(-c2ccc([C@@H]3[C@@H](CO)N4CCCCN(S(=O)(=O)c5cccc(C)c5)C[C@@H]34)cc2)cc1 | -3 | 17* | . | 1 | .
C[C@H](CO)N1C[C@H](C)[C@H](CN(C)Cc2ccc(Cl)c(Cl)c2)Oc2c(NS(C)(=O)=O)cccc2C1=O | -1 | -8 | . | 6 | .
COc1ccc(CN(CCNC(=O)CCCCC(=O)NCCN(Cc2ccc(OC)cc2)C(C)C)C(C)C)cc1 | 1 | -2 | -15 | 30* | 6
SMILES | ERp5 block | SIRT5 inh | PDI inh | DENV2 CPE | Rtt109 HAT inh
C[C@H](CO)N1C[C@H](C)[C@@H](CN(C)C(=O)NC2CCCCC2)Oc2cc(C#Cc3ccc(F)cc3)ccc2S1(=O)=O | 0 | 18* | . | ? | .
CN(C)CC(=O)Nc1ccc2c(c1)[C@@H]1C[C@@H](CC(=O)NC3CCCC3)O[C@@H](CO)[C@@H]1O2 | -4 | -2 | . | -3 | .
Cc1c([N+](=O)[O-])cc(N2C(=O)C=CC2=O)cc1[N+](=O)[O-] | 2 | -4 | -9 | . | -6
COc1cccc(S(=O)(=O)N[C@H]2CC[C@@H](CC(=O)NCc3ccncc3)O[C@@H]2CO)c1 | 0 | -2 | . | 2 | .
CC(C)C(=O)Nc1ccc2c(c1)C(=O)N(C)[C@@H]1CC[C@H](CC(=O)NCc3ccc(F)cc3)O[C@@H]1CO2 | 0 | 4 | . | 19 | .
COc1ccc(C(=O)N/N=C(\C)CC(=O)Nc2ccc(N(C)C)cc2)c(OC)c1 | 1 | 0 | -1 | 116* | -5
CS(=O)(=O)N1CCc2cc(C(=O)N3CCN(c4ccccc4)CC3)ccc21 | -5 | -3 | 0 | 23* | -3
O=C(NCCN1CCOCC1)[C@@]1(CCS(=O)(=O)c2ccccc2)N=C(c2ccc(OCCCO)cc2)O[C@H]1c1ccccc1 | -4 | -1 | . | -6 | .
COc1ccc(NC(=O)Nc2ccc3c(c2)C(=O)N([C@H](C)CO)C[C@H](C)[C@@H](CN(C)Cc2ccccc2)O3)cc1 | 11 | -2 | . | 43* | .
COc1cccc(=O)c2c(C)oc(C)c12 | . | . | -7 | . | 4
COc1ccc(C(NC(=O)C2CCN(CCCc3ccccc3)CC2)c2ccccn2)cc1 (stereo not given) | . | . | -4 | . | .
COc1ccccc1N1CC(C(=O)Nc2nnc(SCc3ccccn3)s2)CC1=O (stereo not given) | . | . | 13 | . | 3
O=C(C[C@H]1C[C@@H]2c3cc(NC(=O)c4cccnc4)ccc3O[C@@H]2[C@@H](CO)O1)NCc1ccccn1 | 0 | 5 | . | -5 | .
Cc1ccccc1OCCOC(=O)c1cc(S(=O)(=O)N2CCOCC2)ccc1C | -10 | -5 | 19 | 72* | .
Cc1ccc(S(=O)(=O)N[C@@H]2CC[C@@H](CC(=O)N3CCc4ccccc4C3)O[C@@H]2CO)cc1 | 0 | -2 | . | ? | .
Cc1c(Cl)cccc1NC(=O)CNC(=O)C1CC(=O)N(C2CCCC2)C1 (stereo not given) | 1 | -1 | 5 | 88* | 10
O=S(=O)(NC[C@@H]1N[C@H](CO)[C@@H]1c1ccc(C2=CCCC2)cc1)c1ccccc1 | 3 | 4 | . | -11 | .
C[C@H]1CN([C@@H](C)CO)S(=O)(=O)c2ccc(-c3cncnc3)cc2O[C@H]1CN(C)Cc1ccccn1 | 5 | -0.3* | . | -5 | .
C[C@@H]1CN([C@@H](C)CO)S(=O)(=O)c2ccc(C#Cc3ccc(F)cc3)cc2O[C@H]1CN(C)C(=O)NC1CCCCC1 | 2 | 19* | . | -1 | .
Cc1c(O)ccc2c(CN3CCN(C/C=C/c4ccccc4)CC3)cc(=O)oc12 | 4 | -8 | 44* | 15 | -66
COc1ccccc1Cc1c(-c2cccc(Br)c2)nc2c(C)cc(Br)cn12 | 4 | 19* | . | 5 | .

Screening data as filed in PubChem BioAssay.
